Assay outcomes as filed in PubChem.
This is one part of a sample in which hits are shown more often than they occur.
GBA enhancer – increases beta-glucosidase activity in Gaucher fibroblasts | P04062 | L444P Gaucher fibroblasts, 4-MU-glucoside fluorescence, 3 days | activation, % at 10 µM | 0.44% of 30,000 active | AID 784; in the data active = activation above about 65%;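 also: 0% = vehicle wells and 100% = positive control wells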
Target sequence (P04062 whole entry L483P): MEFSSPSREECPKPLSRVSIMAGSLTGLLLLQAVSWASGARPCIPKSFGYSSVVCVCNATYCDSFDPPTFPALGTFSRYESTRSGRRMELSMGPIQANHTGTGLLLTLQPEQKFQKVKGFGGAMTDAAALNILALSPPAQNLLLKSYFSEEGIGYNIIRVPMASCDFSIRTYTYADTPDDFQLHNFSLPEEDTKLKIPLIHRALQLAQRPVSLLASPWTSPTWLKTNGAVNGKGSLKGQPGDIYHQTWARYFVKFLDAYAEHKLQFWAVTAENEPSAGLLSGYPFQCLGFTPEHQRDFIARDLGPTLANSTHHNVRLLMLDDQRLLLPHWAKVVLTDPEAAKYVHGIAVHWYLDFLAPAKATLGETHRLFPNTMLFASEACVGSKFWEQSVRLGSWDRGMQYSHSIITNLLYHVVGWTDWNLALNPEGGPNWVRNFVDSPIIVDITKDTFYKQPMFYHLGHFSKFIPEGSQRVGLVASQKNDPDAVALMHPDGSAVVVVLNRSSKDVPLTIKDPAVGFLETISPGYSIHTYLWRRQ
An asterisk follows results filed as active.

SMILES	GBA enhancer
Cn1c(=O)c(C(=O)CSc2nncs2)c(N)n(Cc2ccccc2)c1=O	4
COc1cc2c(cc1NC(=O)CN1C(=O)NC3(CCc4ccccc43)C1=O)oc1ccccc12 (stereo unspecified)	15
O=C(O)CC(NC(=O)OCc1ccccc1)c1ccccc1 (stereo unspecified)	-11
COc1ccc(C(C(=O)NC2CCCCC2)N2CCC3(CC2)OCCO3)cc1 (stereo unspecified)	0
CCOC(=O)NC(CC(=O)O)c1ccc(OCC)cc1 (stereo unspecified)	81*
CC(C)Cn1c(=O)c2c(nc3n2CCCN3CCc2ccccc2)n(C)c1=O	-18
COc1ccccc1N1CCN(C(c2ccc(Cl)cc2)c2nnnn2C(C)(C)C)CC1 (stereo unspecified)	-43
CC(=O)Nc1cccc(NC(=O)C2CCCN2C(=O)Nc2ccc(C)cc2)c1 (stereo unspecified)	80*
CCCN(CCC)S(=O)(=O)c1ccc(C(=O)Nc2nnc(CSC)o2)cc1	8
Cc1nonc1NC(=O)OCCN1CCOC1=O	88*
CCOc1cc(-c2noc(-c3ccncc3)n2)cc(Br)c1OC	0
Cc1cc(N(C)C)nc(SC(C)C)n1	-2
CCOCCn1c(=O)c2c(nc3n2CCN3c2ccc(CC)cc2)n(C)c1=O	-3
CC(=O)c1cccc(NC(=O)N2CCCC2C(=O)Nc2ccccc2C)c1 (stereo unspecified)	-20
COc1cccc(NC(=O)c2cn(C)c(=O)c3cc(OC)c(OC)cc23)c1	9
Cc1ccc(C(C(=O)NC2CCCCC2)N2CCCC2)cc1 (stereo unspecified)	127*
COc1ccc(C2SCC(=O)N2c2c(C)n(C)n(-c3ccccc3)c2=O)c(OC)c1 (stereo unspecified)	-3
CCOc1ccc(C(C)=O)cc1COc1ccc(-n2cnnn2)cc1	-7
CCC(c1nnc(SCc2nc3ccccc3s2)n1Cc1ccccc1)N(C)C (stereo unspecified)	0
C=C(C)Cn1c(NCCOC)nc2c1c(=O)[nH]c(=O)n2C	-49
O=C1Nc2ccccc2C(O)(C(=O)NCc2ccco2)N1c1ccc(Cl)cc1 (stereo unspecified)	-30
CCOc1ccc(-c2nc(-c3ccc(OC)cc3)no2)cc1OCC	1
CC1(C)CC(=O)C2=C(C1)OC(N)=C(C#N)C21CCN(Cc2ccccc2)CC1	-1
O=C(Nc1ccccc1)c1ccc(S(=O)(=O)N2CCCC2)cc1	4
COc1ccc(C(CC(=O)O)NC(=O)c2cccs2)cc1 (stereo unspecified)	-2
SMILES	GBA enhancer
CCN1CCN(C(c2ccc(OC)c(OC)c2)c2nnnn2C(C)(C)C)CC1 (stereo unspecified)	140*
O=C(NC1CCCC1)C1CCN(S(=O)(=O)c2cccc3cccnc23)CC1	4
c1ccc(Cn2c(SCc3nc4ccccc4s3)nnc2-c2ccco2)cc1	127*
CCn1nc(C(=O)O)c(=O)c2cc3c(cc21)OCO3	-25
c1ccc(-n2cnnc2SCc2nc3ccccc3s2)cc1	-19
COc1ccc2sc(N3C(=O)C4CC=C(C)CC4C3=O)nc2c1 (stereo unspecified)	8
CCOC(=O)N1CCC2(CC1)C(C#N)=C(N)Oc1c2c(C)nn1-c1cccc(Cl)c1	74*
COc1ccc(/C(O)=C(\C#N)c2nc3ccccc3n2C)cc1OC	2
Cc1ccc2c3c(c(SCC(=O)Nc4nonc4C)nc2c1)CCCC3	14
COCc1cc(C)nc(SCC(=O)Nc2ccccc2C)c1C#N	52
CN(C)C(C(=O)NC1CCCCC1)c1ccc(Cl)cc1 (stereo unspecified)	-23
CC(C)(C)OC(=O)N1CCC(C(=O)N2CCC[C@H]2C(=O)O)CC1	-15
O=C1Nc2ccccc2C(O)(C(=O)NC2CC2)N1c1ccc(Cl)c(Cl)c1 (stereo unspecified)	81*
COc1ccccc1N(CC(=O)Nc1cccnc1)S(C)(=O)=O	-9
CN(C)S(=O)(=O)c1ccc(C(=O)OCC(=O)NC(=O)NCc2ccccc2)cc1	-3
COc1ccc(OC)c(NC(=O)C2C3C=CC(C3)C2C(=O)NCc2ccccn2)c1 (stereo unspecified)	28
CCC(=O)N1CCN(c2ccccc2NC(=O)COc2cc(C)ccc2C(C)C)CC1	-1
CCCCN(CC)S(=O)(=O)c1ccc(C(=O)Nc2nnc(CSC)o2)cc1	81*
Cc1cccc2cc(C#N)c(NCCNS(=O)(=O)c3ccc4c(c3)OCCO4)nc12	-55
O=C(COc1ccccc1F)Nc1ccc(S(=O)(=O)NCc2ccco2)cc1	-13
CC1(C)NC(=O)N(CNc2cc(Cl)ccc2Cl)C1=O	-13
Cc1ccc(C2/C(=C(/O)c3ccc(Br)cc3)C(=O)C(=O)N2Cc2ccco2)o1 (stereo unspecified)	-7
Cc1noc(C)c1S(=O)(=O)N1CCCC(C(=O)NCc2ccccn2)C1 (stereo unspecified)	26
CCOC(=O)c1ccc(N2C(=O)C3C(C2=O)C(C(=O)c2ccc(Cl)cc2)N2CCCC32)cc1 (stereo unspecified)	-1
O=C1OCCN1CCN(CN1C(=O)CCC1=O)CN1C(=O)CCC1=O	-15
SMILES	GBA enhancer
COCc1cc(C)nc(NC2CCCCC2)c1C#N	101*
CCCN1C2=NCCN2c2cc(C)c(C)cc21	-15
CCOc1ccc(-c2noc(-c3ccncc3)n2)cc1OCC	228*
CCn1c(CC(=O)Nc2ccc(C)cc2)nnc1SCC(=O)N1CCN(c2ccccc2)CC1	-4
CCn1c(SCC(=O)N2CCN(c3ccccc3)CC2)nnc1-c1cc2cc(Cl)ccc2o1	90*
CCCCN(CCCC)S(=O)(=O)c1ccc(C(=O)Nc2nnc(CSC)o2)cc1	10
CC(CS(=O)(=O)c1cccc2cccnc12)N1CCCCC1 (stereo unspecified)	108*
CCOCCCNC(=O)N[C@@H](Cc1ccccc1)C(=O)OC	11
COc1ccc(NS(=O)(=O)c2cccc3cccnc23)cc1	-19
COc1ccccc1C(c1nnnn1C(C)(C)C)N1CCN(Cc2ccncc2)CC1 (stereo unspecified)	0
Cc1cccc(-n2nnc(C(=O)NC3CCCc4ccccc43)c2N)c1 (stereo unspecified)	-4
O=C(CSc1nnc(NCc2ccccc2)s1)c1ccco1	13
CCOC(=O)Nc1nnc(-c2ccc(OC)c(OC)c2)s1	9
COc1oc(-c2ccccc2)nc1C(F)(F)F	11
COCc1cc(C)nc(N2CCN(c3ccccc3)CC2)c1C#N	0
CNc1nc(NC)nc(-n2c(C(F)(F)F)nc3ccccc32)n1	-4
O=C1[C@H]2[C@@H](C(=O)N1c1cc(Cl)cc(Cl)c1)[C@]1(C(=O)Nc3ccccc31)N1CCC[C@@H]21	-6
Cn1c(/C(C#N)=C(\O)c2ccc(S(=O)(=O)N3CCCCC3)cc2)nc2ccccc21	71*
c1coc(-c2nnc(SCc3nc4ccccc4[nH]3)o2)c1	-31
O=C(C1CCCN1C(=O)c1cccs1)N1CCN(Cc2ccc3c(c2)OCO3)CC1 (stereo unspecified)	-23
COC(=O)CS(=O)(=O)c1ccc2c(c1)CC(=O)N2	-5
O=C(CSc1nnc(-c2ccc(Cl)cc2)o1)N1CCN(c2ccccc2)CC1	-2
COc1ccc(S(=O)(=O)N2CCOCC2)cc1C(=O)Nc1cc(C)on1	-16
CC(=O)c1cccc(NC(=O)N2CCCC2C(=O)NCc2ccc(C)cc2)c1 (stereo unspecified)	23
CCOC(=O)C1=C(C)OC(N)=C(C#N)C1c1c(C)nn(-c2ccccc2)c1Cl (stereo unspecified)	-7
